# Most compounds without a hit are left out; they make up all but 4.8% or so of the library.
# DAX1 inh-1 – inhibitors of DAX1 repression of SF-1 activated StAR promoter | 1.1% of 370,000 active | HEK293T StAR-luciferase reporter, SF-1/DAX-1 repression relief | inhibition, % at 6.8 µM | AID 652010;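 active = inhibition above the mean over all tested compounds plus 3 SD, cut at about 3.6% in these data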;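 note: 0% = DAX-1 cells with DMSO and 100% = cells lacking DAX-1 with DMSO; higher inhibition means more luminescence from relief of DAX-1 repression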
# hcDAF-12 act – activates DAF-12 receptor from parasite H. contortus; HEK293 hcDAF-12 lit1-tk-luc reporter, luminescence; 0% DMSO, 100% Δ7-dafachronic acid; activation, % at 6.8 µM; 1.4% of 370,000 active; AID 652067;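 active = activation above the mean of all tested compounds plus 3 SD, cut at about 5.5% in these data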;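 note: 100% = response to 3 µM Δ7-dafachronic acid high control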
# SMARCA2 act – increases SMARCA2 function in MMTV reporter cells; MG213 cells, MMTV-luciferase reporter, dexamethasone, overnight; activation, % at 9.1 µM; 1% of 370,000 active; AID 652017; in the data active = activation above about 7.8%;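 note: 0% = vehicle wells and 100% = reference activator wells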
# ssDAF-12 act – activators of S. stercoralis DAF-12 nuclear receptor | activation, % at 6.8 µM | 1% of 370,000 active | HEK293 ssDAF-12/GRIP1 lit1-tk-luc reporter, luminescence; % of 3 µM dafachronic acid response | AID 652126;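 active = activation above the mean over all tested compounds plus 3 SD, cut at about 0.9% in these data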;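 note: 0% = DMSO-only wells and 100% = 3 µM delta7-dafachronic acid wells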
# DAX1 inh-2 – inhibits human nuclear receptor DAX1; P51843; HEK293 Gal4-DAX1 luciferase reporter, luminescence; inhibition, % at 6.75 µM; 0.99% of 340,000 active; AID 504766;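 active = inhibition above the mean over all tested compounds plus 3 SD, cut at about 4.2% in these data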;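 note: 0% = DAX1-transfected cells with DMSO and 100% = empty-vector control cells with DMSO; inhibition shows as a rise in luminescence from relieved DAX1 repression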
# Target sequence (P51843 207-470 limits assumed): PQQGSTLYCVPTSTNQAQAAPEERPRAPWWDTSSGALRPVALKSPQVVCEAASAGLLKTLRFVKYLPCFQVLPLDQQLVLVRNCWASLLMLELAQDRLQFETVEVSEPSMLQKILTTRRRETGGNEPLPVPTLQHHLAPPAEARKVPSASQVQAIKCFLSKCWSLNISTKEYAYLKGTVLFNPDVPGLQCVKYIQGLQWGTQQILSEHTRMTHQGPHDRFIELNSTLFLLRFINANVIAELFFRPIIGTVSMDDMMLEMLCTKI
# hgDAF-12 ag – agonists of H. glycines DAF-12 nuclear receptor; 1.8% of 370,000 active; activation, % at 6.8 µM; HEK293 GAL4-hgDAF12 UAS-luciferase reporter, agonist luminescence; normalized to butyrate control;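 active = activation above a cutoff set at the mean of all screened compounds plus 3 SD, cut at about 10% in these data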;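 note: 0% = DMSO wells and 100% = sodium butyrate wells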
# * marks the source's active call; other numbers are inactive results; · = no result given.
SMILES,DAX1 inh-1,hcDAF-12 act,SMARCA2 act,ssDAF-12 act,DAX1 inh-2,hgDAF-12 ag
CN(C)C1=NCCN1CC1CCCC1,0,3,1,1.2*,0,1
Cc1nnc(SC(C)C(=O)Nc2ccc3ccccc3c2)[nH]c1=O (stereo unspecified),0,6,2,1.3*,2,4
COc1ccc(C2=NOC(C(=O)NCc3ccco3)C2)cc1 (stereo unspecified),-2,2,2,-1,-1,12*
Cc1ccccc1NC(=O)N1CCCC(c2nc(-c3ccc(C(C)C)cc3)no2)C1 (stereo unspecified),0,5,-2,0,-4,11*
O=C(CCc1nnc(C2CCCCC2)o1)NCc1ccc(F)c(F)c1,0,0,-3,-1,5.6*,-1
CC(C)CCOCC(=O)Nc1cccc(C(=O)O)c1,3,4,3,0,-2,12*
Clc1ccc2nc(-c3ccc(Cl)nc3)[nH]c2c1,0,3,6,0,3,12*
CCCC(=O)Oc1cccc(C2NC(=O)c3ccccc3O2)c1 (stereo unspecified),0,-2,1,1,2,0
O=C1CCN(Cc2ccccc2)CCN1CCSc1ccccc1,1,4,4,0,1,7
Cc1ccc(S(=O)(=O)N2CCOC2C(Cl)(Cl)Cl)cc1 (stereo unspecified),0,-2,-6,1.2*,0,-4
COc1ccc(CCNC(=O)CSc2nc3[nH]ncc3c(=O)n2-c2ccc(Cl)cc2Cl)cc1OC,0,-2,-3,-1,3,-3
Cc1nc(NCCCN2CCOCC2)c2cnn(-c3ccccc3)c2n1,2,4,2,0,1,12*
Cc1cc(C(=O)COC(=O)CC2Sc3ccccc3NC2=O)c(C)n1-c1cccc(C(F)(F)F)c1 (stereo unspecified),0,4,0,1.2*,0,2
O=C(NC1CCCCC1)C1c2ccccc2OCC(=O)N1Cc1ccco1 (stereo unspecified),4.4*,-1,2,-1,·,1
COc1ccccc1N1CCN(c2cc(N3CCCC3)nc(C)n2)CC1,0,-1,2,-2,-2,-3
CSc1nc2ccc(NC(=O)c3ccc(=O)n(C)n3)cc2s1,1,4,-1,0,-1,4
O=C(NCc1ccccc1)[C@H]1CCCN1C(=O)[C@H]1CCCN1C(=O)c1ccc(OC(F)(F)F)cc1,0,-1,-3,-2,·,-1
COc1ccc(-c2cc(C(=O)NN=Cc3ccc(C)s3)[nH]n2)cc1,-2,0,-2,-1,·,5
Cc1cccc(C(=O)N=c2sccn2C)c1[N+](=O)[O-],4.5*,0,3,0,1,11*
c1ccc2c(N3CCOCC3)nc(N3CCOCC3)nc2c1,0,0,1,-1,-1,1
CC(=Nc1ccc(O)cc1)c1sc2ccccc2c1O,0,5,1,0,1,12*
O=S1(=O)c2ccc(Br)cc2OC[C@@H](Cc2ccccc2)N1Cc1cn(Cc2ccccc2)nn1,1,0,-5,-2,·,-1
CC(=O)Nc1ccc(Nc2cc(C)nc3c(-c4ccc(Cl)cc4)c(C)nn23)cc1,0,-2,7.9*,-1,-1,-2
N#CCC[C@@H]1CC[C@]2(CCCN(S(=O)(=O)c3ccccc3)C2)O1,1,-2,0,-1,·,3
Cc1cnc(-c2nc3ccccc3n2C(C(=O)NC(C)(C)C)c2ccncc2)cn1 (stereo unspecified),1,-1,1,0,·,11*
SMILES,DAX1 inh-1,hcDAF-12 act,SMARCA2 act,ssDAF-12 act,DAX1 inh-2,hgDAF-12 ag
CC1(C)CC(=O)C2=C(C1)Nc1cc3c(cc1C2c1ccc2c(c1)OCO2)OCO3 (stereo unspecified),1,1,-2,-1,5.3*,6
CCC(=O)Nc1cccc(NC(=O)c2ccccc2Cl)c1,0,0,-1,-1,0,-2
COCC(=O)Nc1ccc(S(=O)(=O)Nc2nccs2)cc1,0,1,0,-1,4.4*,0
Cc1c(OCC(=O)N[C@H](C(=O)O)c2ccccc2)ccc2c3c(c(=O)oc12)CCCC3,0,0,1,-1,4.3*,-1
O=C1CC(c2ccc3c(c2)OCO3)Sc2nc3ccccc3n21 (stereo unspecified),0,-2,-1,-2,0,-4
COc1ccc2c(c1)CCCN2C(=O)C1CCCN(S(=O)(=O)c2cccs2)C1 (stereo unspecified),-1,-3,1,-1,·,3
NC(=O)C1CCN(C(=O)c2ccc(CS(=O)(=O)c3c(Cl)cccc3Cl)o2)CC1,0,-1,-1,-1,6.9*,4
COc1ccc(CN2C(C(=O)NCC(C)C)CSCCS2(=O)=O)cc1 (stereo unspecified),0,-2,-3,0,·,7
Cn1c(=O)[nH]c(=O)c2c1nc(NCc1ccco1)n2CCCc1ccccc1,0,0,1,-1,4.5*,1
COc1cc(COCC(O)CN2C(C)CCCC2C)cc(OC)c1OC (stereo unspecified),0,2,-4,-2,4.6*,1
COc1ccc(CNC(=O)Cc2ccc(NC(=O)C3=C(C)OCCS3)cc2)cc1,-2,2,4,0,0,11*
Cc1ccc(NC(=O)C(C)N2C(=O)c3ccccc3S2(=O)=O)cc1Cl (stereo unspecified),2,2,-2,-1,0,0
O=C(CSc1ccc(-c2cccc([N+](=O)[O-])c2)nn1)N1CCCC1,0,-1,-2,-1,2,0
CC[C@H]1C=C[C@@H](C(=O)NS(=O)(=O)c2ccc(C)cc2)N(C(C)=O)C1,-1,-1,-2,-1,·,-2
Cc1nn(-c2ccccc2Cl)c(Cl)c1/C=N/Nc1cccc(C(=O)O)c1,4.0*,4,3,0,-4,10
O=C1/C(=C\c2cccnc2)CCc2ccccc21,1,-1,2,-1,0,12*
COc1ccc(/C=N/NC(=O)c2ccncc2)cc1OC,0,-2,-3,-1,0,-2
O=C(NCc1ccccc1)[C@@H]1CCCN1C(=O)[C@H]1CCCN1C(=O)N1CCCCC1,-1,0,-2,-1,·,2
Cc1ccccc1CN1CCCCC(NC(=O)c2cc(-c3ccccc3)no2)C1=O (stereo unspecified),-2,-1,-3,-1,·,-1
Cc1ccc2nc(-c3ccc4c(c3)OCCO4)cn2c1,-3,-5,-9,-2,-10,-12
O=C(COCc1ccccc1)NC1CCCCN(Cc2ccc(Cl)cc2)C1=O (stereo unspecified),-1,-3,-2,-1,·,-2
CCCCCCCCS(=O)C1CS(=O)(=O)CC1O (stereo unspecified),0,0,-2,-2,4.7*,0
O=C(NN=C1CCCC1)c1ccn[nH]1,2,1,3,1,2,12*
COc1ccc(C(C)c2cn(C)c3ccccc23)cc1 (stereo unspecified),-1,2,0,0,·,0
Cc1ccsc1C(=O)OCC(=O)NC1CCCCC1,3,3,2,0,2,11*

# Source: PubChem (The Scripps Research Institute Molecular Screening Center)
